Screening data deposited in PubChem BioAssay by National Center for Advancing Translational Sciences (NCATS).
An excerpt weighted towards active compounds, which were near 2.4% of everything screened.
aSyn rescue: qHTS of alpha-syn Inhibitors; AID 652106, 2013; 370,000 compounds, 0.14% hits; Potency, µM (highest dose often 46.1 µM), most hits filed as activators; Yeast expressing alpha-synuclein, growth rescue, BacTiter-Glo, 24 h; also: nearly all actives have a fitted effect of over 65% in size
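Galactose-induced alpha-syn yeast (OD600=0.02, raffinose-pregrown) + pinned cpd, 24 hr, 30 deg C; growth by BacTiter-Glo luminescence. Growth restoration scores as activation.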
Mito fusion yeast: qHTS Assay for Small Molecule Inhibitors of Mitochondrial Division or Activators of Mitochondrial Fusion | S. cerevisiae fusion-defective mutant growth rescue, CellTiterGlo 48 h | AID 485298, 2010 | 320,000 compounds, 0.23% hits | Potency, µM (titrated, usually from 46.1 µM), usual class: activators; also: nearly all actives have a fitted effect of over 45% in size
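Yeast fusion mutant, YPEG (non-fermentable carbon), compound, 48 h at 37C non-permissive; CellTiterGlo added, 10 min RT, luminescence read. Rescued growth = division inhibition.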
AT treatment: qHTS Assay for Identifying a Potential Treatment of Ataxia-Telangiectasia. Potency, µM (series often up to 57.5 µM), actives largely listed as activators. 320,000 compounds, 0.19% hits. AID 485349, 2010. F2112 A-T fibroblasts, KAP-1 phosphorylation AlphaLISA; neocarzinostatin DNA damage 30 min before lysis; also: nearly all actives have a fitted effect of over 45% in size
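hTERT-immortalized A-T patient fibroblasts (F2112), 500 cells/well in OPTI-MEM, 1% FBS, got compounds for 60 min, then NCS for 30 min at 37C. Lysates were then assayed for phospho-KAP-1 by AlphaLISA (anti-pKAP1 donor, anti-KAP1 acceptor beads), 6 hr at 25C.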
Abeta yeast res: qHTS for compounds that reverse cellular toxicity of Amyloid beta (A-beta) peptide in yeast: Primary Screen | AID 1347071, 2019 | Potency, µM (doses to about 46.1 µM), actives largely listed as activators | yeast expressing A-beta42, growth rescue, OD600, 48 h; response scale: 0% DMSO, 100% iron-clioquinol control | 410,000 compounds, 0.063% hits; also: nearly all actives have a fitted effect of over 55% in size
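Yeast A-beta toxicity model in growth medium with pinned compounds, 48 h at 30 C; growth read as absorbance at 600 nm. Normalized to FeCl3/clioquinol equimolar mix (positive) and DMSO (negative).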
TDP-43 yeast inh: qHTS of TDP-43 Inhibitors | TDP-43 expressing yeast growth rescue, BacTiter-Glo, 24 h | Potency, µM (doses to about 46.1 µM), hits mostly activators | 410,000 compounds, 1.8% hits; also: nearly all actives have a fitted effect of over 50% in size
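Yeast expressing TDP-43 (pregrown in raffinose, seeded at OD600=0.02 in galactose medium) exposed to compounds 24 hr at 30 deg C. Growth read by BacTiter-Glo luminescence; rescue of toxicity appears as increased signal.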
FUS suppressor: qHTS for Suppressors of FUS Proteinopathy: Primary screen using FUS-linked yeast assay. AID 1347120, 2019. 390,000 compounds, 0.24% hits. S. cerevisiae FUS-expressing, growth rescue, OD600, 24 h. Potency, µM (series often up to 76.6 µM), usual class: activators; also: nearly all actives have a fitted effect of over 55% in size
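Quantitative HTS measuring growth restoration of FUS-toxic yeast. Galactose-induced cells (OD 0.005) were exposed 24hr at 30C to compounds at several concentrations, then absorbance at 600 nm was recorded.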
A number is an active result; i = inactive; ? = inconclusive; nt = no result given; [ ] = dose if it differs, or a comment. Calls follow the shape of the dose curve; as a rule, active = well fitted curve in the direction sought with a large enough effect; inconclusive = small, poorly fitted or top-dose-only effect, or another doubt; inactive = no such curve, though single readings can be large; an effect the other way counts as inactive or inconclusive.

SMILES	aSyn rescue	Mito fusion yeast	AT treatment	Abeta yeast res	TDP-43 yeast inh	FUS suppressor
Cc1nc2ccc(C(=O)N3CCN(C(=O)C(Cl)Cl)CC3)cc2n1C1CCCC1	nt	nt	nt	nt	nt	i
COc1nnc(-c2ccc(N3CCCCC3)c(NC(C)=O)c2)c2ccccc12	i	i	i	i	22.4µM	i
Cc1cc2oc(=O)cc(-c3ccccc3)c2c(C)c1-c1ccc(O)cc1	i	nt	i	i	14µM	?
Cc1nc2c(C(=O)NCCc3ccc(Cl)cc3)cnn2c(C)c1Cc1ccc(F)cc1	nt	nt	nt	i	20µM	32µM
CC(=O)N1N=C(c2ccccc2)CC1c1cn(C)c2ccccc12 (stereo not drawn)	i	i	i	i	20µM	nt
O=C(Nc1ccc(NC(=O)c2ccccc2Cl)c(Cl)c1)c1ccccn1	nt	nt	nt	nt	nt	i
Cc1ccc(OCc2nc(C#N)c(NCc3ccc4c(c3)OCO4)o2)cc1	i	8.9µM	i	i	11µM	i
CCCSc1ccc([C@H]2N[C@@](C)(C(=O)OC)[C@H]3C(=O)N(C)C(=O)[C@@H]23)cc1	i	i	i	i	i	i
CCCCN(CC)C(=O)Nc1ccc2c(c1)N(C)C(=O)c1ccccc1S2	nt	nt	nt	i	i	i
CC(C)CCNC(=O)Nc1ccc2c(c1)N(C)C(=O)c1ccccc1S2	nt	nt	nt	i	i	?
CCO[C@H]1OC(C(=O)NCc2ccccc2)=C[C@@H](c2ccc(C(F)(F)F)cc2)[C@@H]1CCCO	?	i	i	i	i	?
CCc1ccccc1S(=O)(=O)Cc1ccc(C(=O)NCCc2ccc(Cl)cc2)o1	nt	nt	nt	i	35µM	?
CCn1c(SCC(=O)Nc2ccccc2)nc2c([nH]c3ccccc32)c1=O	i	nt	nt	i	i	i
COc1cc(NC(=O)CSc2nc3nc(C)c(Cc4ccc(C)cc4)c(C)n3n2)cc(OC)c1	nt	nt	nt	i	i	31.6µM
O=C(Cn1c(-c2cccs2)cc2cc(Cl)ccc21)N1CCCCC1	nt	nt	nt	i	i	i
Cc1ccc(Nc2c(-c3ccc(C)o3)nc3cnccn23)cc1	i	i	i	i	22µM	i
Cc1cc(C)c2nc(N(Cc3cccnc3)C(=O)c3ccc(S(=O)(=O)N(C)C)cc3)sc2c1	nt	nt	nt	i	i	i
COc1ccc(C(=O)c2sc(Nc3ccccc3)nc2C)cc1	i	i	i	i	25µM	i
COc1ccccc1C(=O)OCc1cc(=O)n2nc(C3CCCCC3)sc2n1	nt	nt	nt	i	i	i
CCCN1C/C(=C/c2ccc3c(c2)OCO3)C(=O)/C(=C/c2ccc3c(c2)OCO3)C1	i	i	i	i	i	i
Cc1ccc(S(=O)(=O)Cc2ccc(C(=O)N3CCN(c4cccc(C)c4C)CC3)o2)cc1	i	i	i	i	22.4µM	?
Cc1cccc(-c2nc(CCNC(=O)Cc3ccccc3)cs2)c1	nt	nt	nt	i	16µM	i
O=C1c2ccccc2S(=O)(=O)N1CC1CC(c2ccc(Cl)cc2)=NO1 (stereo not drawn)	i	15.8µM	i	i	i	i
Cc1c(NC(=O)C2CCCN(S(=O)(=O)c3ccccc3[N+](=O)[O-])C2)c(=O)n(-c2ccccc2)n1C (stereo not drawn)	nt	nt	nt	nt	nt	i
CCc1cc(C(=O)/C=C/c2cc3c(cc2C)OCCO3)c(O)cc1O	i	nt	nt	nt	nt	nt
SMILES	aSyn rescue	Mito fusion yeast	AT treatment	Abeta yeast res	TDP-43 yeast inh	FUS suppressor
COc1ccccc1NC(=O)c1cccc(S(=O)(=O)N2CCCCCC2)c1	nt	nt	nt	i	35µM	i
COc1ccccc1-c1noc(-c2ccc(N3CCC(C)CC3)c([N+](=O)[O-])c2)n1	nt	nt	nt	i	i	i
O=C(COc1ccccc1)N1CCN(c2ncccn2)CC1	i	i	i	i	i	i
Cc1cc(O)c2c(-c3ccccc3)cc(=O)oc2c1	i	i	i	i	?	i
CCCNc1ncnc2c1c(-c1ccccc1)cn2-c1ccccc1	nt	nt	nt	i	22µM	?
Cc1ccc(C(=O)/C=C/Nc2ccccc2C(N)=O)o1	11.2µM	i	nt	i	i	i
CC(C)OC(=O)C(C(=O)C(F)(F)F)c1cc(NS(=O)(=O)c2ccc3ccccc3c2)c2ccccc2c1O (stereo not drawn)	i	i	i	i	i	10µM
